According to ChEMBL document CHEMBL3988442, “University of Dundee, Small-Polar-MMV Screening Library” (2021):

The molecules below were run against AMP-activated protein kinase, AMPK (Homo sapiens) (UniProt P54646+O43741+P54619+Q9UGJ0+Q9Y478+Q13131+Q9UGI9) (assay: AMP-dependent Kinase enzyme assay. An in vitro enzyme assay that detects ADP turnover that is directly proportional to AMPK activity. This uses naive AMPK that is activated during the assay with MK-8722). Settings: 30 µM.
Format: functional
Set-up: scale not given: direction of the effect not stated beside the values
Work on `CCOC(=O)c1n[nH]cc1CN1CCCC(N(C)Cc2ccccc2)C1` (stereo not given) yielded a Percent Effect of -0.954%.
Work on `NC(=O)c1cccc(-c2cnc(C3CCCNC3)cn2)c1` (stereo not given) yielded a Percent Effect of 12.6%.
`Cc1ccc(-c2nc(CC3CCN(C)CC3)no2)cc1N1CCNC1=O` showed a Percent Effect of 11.1%.
For `O=C(COCc1ccccc1)NCc1ccc(O)c(F)c1`, the Percent Effect was 8.21%.
`CC(Cc1cccc(F)c1)C(=O)NS(=O)(=O)c1ccc2c(c1)OCCO2` (stereo not given) showed a Percent Effect of 3.32%.
`Cc1ccc(CCCC(=O)N2CCC(=O)Nc3cccnc32)s1` was tested, and the Percent Effect was -8.96%.
With `Cc1cnn(C2CN(CCOc3ccc(C#N)cc3)C2)c1` the Percent Effect was 5.88%.
`Cn1cc(CN(C(=O)c2ccc(O)c(Cl)c2)C2CC2)cn1` was tested, and the Percent Effect was 10.3%.
For `CCN(CC(=O)NC)C(=O)c1sc(Cc2ccccc2)nc1C`, the Percent Effect was -3.98%.
`COCCCN1CC2(CCCN(CCn3cc(Cl)cn3)C2)CCC1=O` (stereo not given) showed a Percent Effect of 5.56%.
`COc1ccc(OC)c(-c2cc(C(=O)NCC3(CO)CC3)n(C)n2)c1` showed a Percent Effect of -3.88%.
`Cc1cnn(CCNCC(=O)N2CCN(c3ccccn3)CC2)c1` showed a Percent Effect of -14.7%.
Work on `Cc1ccc(-n2cc(C(=O)NCc3nnc4n3CCCCC4)nn2)cc1` yielded a Percent Effect of 5.45%.
`CNC(=O)Cc1ccc(NC(=O)NCc2ncc(C)s2)cc1` gave a Percent Effect of -2.7%.
For `Cc1noc(CN(C)c2nc(-c3ccco3)nc3c2CCN(C)CC3)n1`, the Percent Effect was 3.37%.
With `c1ccc(CCN2CCN(C3CCOC4(CCOCC4)C3)CC2)nc1` (stereo not given) the Percent Effect was -2.83%.
`CCCn1cc(NC(=O)c2cccc(CN3CC[C@H](O)C3)c2)nn1` was tested, and the Percent Effect was -5.04%.
With `CC(CN1CCOC1=O)NC(=O)c1cccc(Cl)c1Cl` (stereo not given) the Percent Effect was 10%.
`Cc1cc(N2CCC3(CCCN(CCO)C3=O)C2)nc2cc(Cl)ccc12` (stereo not given) was tested, and the Percent Effect was 10%.
`CC(C)Oc1ncccc1CNC(=O)NC(C)c1cccs1` (stereo not given) was tested, and the Percent Effect was -3.91%.
With `COc1cc(N(C)Cc2cc(C(C)(C)C)n[nH]2)ncn1` the Percent Effect was -15.7%.
`COc1nsc2nc(C3CCCN3C(C)=O)ccc12` (stereo not given) gave a Percent Effect of 7.38%.
For `Cc1ccc(S(=O)(=O)N(C)CC(C)O)c(F)c1` (stereo not given), the Percent Effect was 8.59%.
In the case of `COCC(NC(=O)c1cc(NC(C)=O)ccc1Cl)c1ccccn1` (stereo not given), the Percent Effect is reported as 1.62%.
Molecule `COc1ccccc1N1CCCC(NC(=O)Nc2cccnc2)C1` (stereo not given) has a Percent Effect of -1.53%.
`Cc1cc(Br)ccc1C(=O)Nc1c(C(N)=O)n[nH]c1C` showed a Percent Effect of 1.52%.
In the case of `Cc1ncc2c(n1)CN(Cc1nc(-c3ccsc3)oc1C)CC2`, the Percent Effect is reported as -40.6%.
`CSCC(C)(O)CNS(=O)(=O)c1ccc(F)cc1` (stereo not given) was tested, and the Percent Effect was -4.97%.
`CN(Cc1csc2ccccc12)C(=O)NC1CCS(=O)(=O)C1` (stereo not given) was tested, and the Percent Effect was 8.42%.
`COC1CCN(S(=O)(=O)N2CC[C@@](O)(C3CCC3)[C@H](C)C2)CC1` showed a Percent Effect of -3.56%.
`C[C@H](N)C(=O)N1CCC(c2[nH]ncc2-c2ccccc2)CC1` gave a Percent Effect of -8.96%.
In the case of `CCn1cnnc1CNC(=O)c1ccc(Br)cc1F`, the Percent Effect is reported as -10.5%.
In the case of `O=C(NC1CC1)C1CNCCN1C(=O)CCOc1ccccc1` (stereo not given), the Percent Effect is reported as 4.98%.
For `CS(=O)(=O)c1ccc(NC(=O)NCCC2=CCCCC2)cc1`, the Percent Effect was -2.69%.
For `Cc1cncc(C2CCN(Cc3ccc(S(C)(=O)=O)cc3)CC2)n1`, the Percent Effect was 5.76%.
`O=C(Nc1ccccn1)c1ccc(F)c(S(=O)(=O)NC2CC2)c1` showed a Percent Effect of 1.7%.
With `Cc1cc(N2CCCC2)nc(CNS(=O)(=O)Cc2ccccc2)n1` the Percent Effect was 5.01%.
`CN(CCc1ccccc1)Cc1c(C2CCOCC2)[nH]c2ncccc12` showed a Percent Effect of 11.1%.
In the case of `CN(C)S(=O)(=O)NCC1CCN(Cc2ccccc2F)CC1`, the Percent Effect is reported as -2.6%.
`CCc1ccc(CN2CCN(c3ccc(C#N)cc3)C(=O)C2)nc1` gave a Percent Effect of 3.08%.
